Among all 5,500 compounds or so, about 2,000 (36%) were called active. Not shown: some 18% with an inconclusive outcome. No stated cut-off is given here; in the data, active means normalized growth mostly below about 0.91 (no sharp cut-off); inconclusive means no clear call, values can overlap the other calls; inactive means mostly above about 0.92. This is one part of the list.
Assay: chemical genetic growth profiling, strain panel (AID 1159580);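 further: tested at 20 µM; growth read once vehicle control cultures reached saturation at 30 °C; 1 = growth at the plate median or of vehicle wells; lower values mean less growth of the strain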
Settings: growth OD

Measured: normalized growth

COc1cc(O)c2c(=O)c(O)c(-c3ccc(O)c(O)c3)oc2c1
active: S. cerevisiae deletion strains, locus YAL021C, strain ccr4, active compounds read low 0.466 | S. cerevisiae deletion strains, locus YAL026C, strain drs2, active compounds read low 0.678 | S. cerevisiae deletion strains, locus YAL030W, strain snc1, active compounds read low 0.886 | S. cerevisiae deletion strains, locus YBL061C, strain skt5, active compounds read low 0.794 | S. cerevisiae deletion strains, locus YBR009C, strain hhf1, active compounds read low 0.773 | S. cerevisiae deletion strains, locus YBR023C, strain chs3, active compounds read low 0.693 | S. cerevisiae deletion strains, locus YBR231C, strain swc5, active compounds read low 0.72 | S. cerevisiae deletion strains, locus YBR279W, strain paf1, active compounds read low 0.829 | S. cerevisiae deletion strains, locus YCL011C, strain gbp2, active compounds read low 0.803 | S. cerevisiae deletion strains, locus YCL016C, strain dcc1, active compounds read low 0.865 | S. cerevisiae deletion strains, locus YCL069W, strain vba3, active compounds read low 0.846 | S. cerevisiae deletion strains, locus YCR088W, strain abp1, active compounds read low 0.912 | S. cerevisiae deletion strains, locus YDR069C, strain doa4, active compounds read low 0.467 | S. cerevisiae deletion strains, locus YDR137W, strain rgp1, active compounds read low 0.659 | S. cerevisiae deletion strains, locus YDR297W, strain sur2, active compounds read low 0.787 | S. cerevisiae deletion strains, locus YDR334W, strain swr1, active compounds read low 0.755 | S. cerevisiae deletion strains, locus YDR335W, strain msn5, active compounds read low 0.761 | S. cerevisiae deletion strains, locus YEL003W, strain gim4, active compounds read low 0.795 | S. cerevisiae deletion strains, locus YEL037C, strain rad23, active compounds read low 0.823 | S. cerevisiae deletion strains, locus YEL061C, strain CIN8 (second series), active compounds read low 0.907 | S. cerevisiae deletion strains, locus YER015W, strain faa2, active compounds read low 0.66 | S. cerevisiae deletion strains, locus YER016W, strain bim1, active compounds read low 0.895 | S. cerevisiae deletion strains, locus YER111C, strain swi4, active compounds read low 0.793 | S. cerevisiae deletion strains, locus YER155C, strain BEM2 (second series), active compounds read low 0.789 | S. cerevisiae deletion strains, locus YFR010W, strain ubp6, active compounds read low 0.736 | S. cerevisiae deletion strains, locus YGL173C, strain kem1, active compounds read low 0.657 | S. cerevisiae deletion strains, locus YGL253W, strain hxk2, active compounds read low 0.693 | S. cerevisiae deletion strains, locus YHR013C, strain ard1, active compounds read low 0.808 | S. cerevisiae deletion strains, locus YHR027C, strain rpn1, active compounds read low 0.549 | S. cerevisiae deletion strains, locus YHR129C, strain ARP1, active compounds read low 0.875 | S. cerevisiae deletion strains, locus YHR142W, strain chs7, active compounds read low 0.622 | S. cerevisiae deletion strains, locus YJL092W, strain hpr5, active compounds read low 0.885 | S. cerevisiae deletion strains, locus YJL095W, strain BCK1 (second series), active compounds read low 0.746 | S. cerevisiae deletion strains, locus YJL129C, strain trk1, active compounds read low 0.867 | S. cerevisiae deletion strains, locus YJL164C, strain tpk1, active compounds read low 0.723 | S. cerevisiae deletion strains, locus YJL166W, strain qcr8, active compounds read low 0.819 | S. cerevisiae deletion strains, locus YJL187C, strain SWE1 (second series), active compounds read low 0.776 | S. cerevisiae deletion strains, locus YKL160W, strain elf1, active compounds read low 0.84 | S. cerevisiae deletion strains, locus YLL001W, strain dnm1, active compounds read low 0.782 | S. cerevisiae deletion strains, locus YLR027C, strain aat2, active compounds read low 0.843 | S. cerevisiae deletion strains, locus YLR058C, strain SHM2, active compounds read low 0.827 | S. cerevisiae deletion strains, locus YLR221C, strain rsa3, active compounds read low 0.779 | S. cerevisiae deletion strains, locus YLR258W, strain gsy2, active compounds read low 0.854 | S. cerevisiae deletion strains, locus YLR262C, strain YPT6 (second series), active compounds read low 0.565 | S. cerevisiae deletion strains, locus YLR320W, strain mms22, active compounds read low 0.758 | S. cerevisiae deletion strains, locus YLR342W, strain FKS1, active compounds read low 0.643 | S. cerevisiae deletion strains, locus YLR357W, strain rsc2, active compounds read low 0.678 | S. cerevisiae deletion strains, locus YLR370C, strain arc18, active compounds read low 0.813 | S. cerevisiae deletion strains, locus YML016C, strain PPZ1, active compounds read low 0.915 | S. cerevisiae deletion strains, locus YML120C, strain ndi1, active compounds read low 0.879 | S. cerevisiae deletion strains, locus YMR058W, strain fet3, active compounds read low 0.247 | S. cerevisiae deletion strains, locus YMR205C, strain PFK2, active compounds read low 0.658 | S. cerevisiae deletion strains, locus YMR231W, strain pep5, active compounds read low 0.874 | S. cerevisiae deletion strains, locus YNL209W, strain ssb2, active compounds read low 0.452 | S. cerevisiae deletion strains, locus YOR001W, strain rrp6, active compounds read low 0.845 | S. cerevisiae deletion strains, locus YOR070C, strain gyp1, active compounds read low 0.878 | S. cerevisiae deletion strains, locus YOR080W, strain dia2, active compounds read low 0.813 | S. cerevisiae deletion strains, locus YOR083W, strain WHI5, active compounds read low 0.749 | S. cerevisiae deletion strains, locus YOR106W, strain vam3, active compounds read low 0.407 | S. cerevisiae deletion strains, locus YOR265W, strain rbl2, active compounds read low 0.883 | S. cerevisiae deletion strains, locus YOR270C, strain vph1, active compounds read low 0.484 | S. cerevisiae deletion strains, locus YOR290C, strain snf2, active compounds read low 0.701 | S. cerevisiae deletion strains, locus YPL051W, strain arl3, active compounds read low 0.521 | S. cerevisiae deletion strains, locus YPL078C, strain atp4, active compounds read low 0.796 | S. cerevisiae deletion strains, locus YPL106C, strain sse1, active compounds read low 0.77 | S. cerevisiae deletion strains, locus YPL240C, strain hsp82, active compounds read low 0.83
inactive: S. cerevisiae deletion strains, locus YAL013W, strain DEP1, active compounds read low 0.998 | S. cerevisiae deletion strains, locus YBR021W, strain FUR4, active compounds read low 1.01 | S. cerevisiae deletion strains, locus YBR171W, strain sec66, active compounds read low 0.932 | S. cerevisiae deletion strains, locus YBR229C, strain ROT2, active compounds read low 0.987 | S. cerevisiae deletion strains, locus YCL029C, strain bik1, active compounds read low 1.01 | S. cerevisiae deletion strains, locus YDL005C, strain med2, active compounds read low 1 | S. cerevisiae deletion strains, locus YDL035C, strain GPR1, active compounds read low 0.931 | S. cerevisiae deletion strains, locus YDL040C, strain nat1, active compounds read low 0.988 | S. cerevisiae deletion strains, locus YDL074C, strain BRE1, active compounds read low 0.822 | S. cerevisiae deletion strains, locus YDL101C, strain DUN1, active compounds read low 0.911 | S. cerevisiae deletion strains, locus YDL185W, strain tfp1, active compounds read low 0.995 | S. cerevisiae deletion strains, locus YDL192W, strain arf1, active compounds read low 0.986 | S. cerevisiae deletion strains, locus YDR001C, strain nth1, active compounds read low 0.954 | S. cerevisiae deletion strains, locus YDR101C, strain arx1, active compounds read low 0.992 | S. cerevisiae deletion strains, locus YDR159W, strain sac3, active compounds read low 0.891 | S. cerevisiae deletion strains, locus YDR162C, strain NBP2, active compounds read low 0.948 | S. cerevisiae deletion strains, locus YDR195W, strain ref2 1.02 | S. cerevisiae deletion strains, locus YDR318W, strain mcm21, active compounds read low 0.986 | S. cerevisiae deletion strains, locus YDR388W, active compounds read low 1.01 | S. cerevisiae deletion strains, locus YDR392W, strain spt3, active compounds read low 0.838 | S. cerevisiae deletion strains, locus YDR502C, strain sam2, active compounds read low 0.981 | S. cerevisiae deletion strains, locus YEL061C, strain CIN8, active compounds read low 0.966 | S. cerevisiae deletion strains, locus YER110C, active compounds read low 1.03 | S. cerevisiae deletion strains, locus YER155C, strain BEM2, active compounds read low 1.01 | S. cerevisiae deletion strains, locus YER167W, strain BCK2, active compounds read low 1.02 | S. cerevisiae deletion strains, locus YGL078C, strain dbp3, active compounds read low 1.01 | S. cerevisiae deletion strains, locus YGL086W, strain mad1, active compounds read low 0.933 | S. cerevisiae deletion strains, locus YGL167C, strain pmr1, active compounds read low 0.949 | S. cerevisiae deletion strains, locus YGL227W, strain vid30, active compounds read low 1.01 | S. cerevisiae deletion strains, locus YGL240W, strain doc1, active compounds read low 0.961 | S. cerevisiae deletion strains, locus YGL248W, strain PDE1, active compounds read low 0.915 | S. cerevisiae deletion strains, locus YGR135W, strain pre9, active compounds read low 0.984 | S. cerevisiae deletion strains, locus YGR252W, strain gcn5, active compounds read low 1.03 | S. cerevisiae deletion strains, locus YHR030C, strain SLT2, active compounds read low 0.971 | S. cerevisiae deletion strains, locus YHR079C, strain IRE1 (second series), active compounds read low 1.02 | S. cerevisiae deletion strains, locus YHR094C, strain hxt1, active compounds read low 1.02 | S. cerevisiae deletion strains, locus YHR200W, strain rpn10, active compounds read low 0.997 | S. cerevisiae deletion strains, locus YIL066C, strain RNR3, active compounds read low 0.974 | S. cerevisiae deletion strains, locus YIL073C, strain SPO22, active compounds read low 0.925 | S. cerevisiae deletion strains, locus YIL125W, strain kgd1, active compounds read low 0.981 | S. cerevisiae deletion strains, locus YIR030C, strain dcg1, active compounds read low 1.01 | S. cerevisiae deletion strains, locus YJL095W, strain BCK1, active compounds read low 0.822 | S. cerevisiae deletion strains, locus YJL115W, strain asf1, active compounds read low 0.968 | S. cerevisiae deletion strains, locus YJL134W, strain LCB3, active compounds read low 0.986 | S. cerevisiae deletion strains, locus YJL154C, strain vps35, active compounds read low 0.957 | S. cerevisiae deletion strains, locus YJL168C, strain set2, active compounds read low 1.03 | S. cerevisiae deletion strains, locus YJR043C, strain POL32, active compounds read low 0.896 | S. cerevisiae deletion strains, locus YJR075W, strain HOC1, active compounds read low 0.987 | S. cerevisiae deletion strains, locus YKL009W, strain mrt4, active compounds read low 1.02 | S. cerevisiae deletion strains, locus YKL068W, active compounds read low 1 | S. cerevisiae deletion strains, locus YKL085W, strain MDH1 (second series), active compounds read low 0.994 | S. cerevisiae deletion strains, locus YKL085W, strain MDH1, active compounds read low 0.994 | S. cerevisiae deletion strains, locus YKL190W, strain CNB1, active compounds read low 0.997 | S. cerevisiae deletion strains, locus YKR001C, strain vps1, active compounds read low 0.996 | S. cerevisiae deletion strains, locus YKR026C, strain gcn3, active compounds read low 0.945 | S. cerevisiae deletion strains, locus YKR091W, strain srl3, active compounds read low 0.961 | S. cerevisiae deletion strains, locus YLL026W, active compounds read low 0.934 | S. cerevisiae deletion strains, locus YLL041C, strain sdh2, active compounds read low 0.928 | S. cerevisiae deletion strains, locus YLR039C, strain RIC1, active compounds read low 0.785 | S. cerevisiae deletion strains, locus YLR102C, strain apc9, active compounds read low 1.02 | S. cerevisiae deletion strains, locus YLR262C, strain YPT6, active compounds read low 0.91 | S. cerevisiae deletion strains, locus YLR268W, strain sec22, active compounds read low 0.968 | S. cerevisiae deletion strains, locus YLR330W, strain CHS5, active compounds read low 0.99 | S. cerevisiae deletion strains, locus YLR342W, strain FKS1 (second series), active compounds read low 0.898 | S. cerevisiae deletion strains, locus YLR371W, strain rom2, active compounds read low 0.962 | S. cerevisiae deletion strains, locus YLR384C, strain iki3, active compounds read low 0.936 | S. cerevisiae deletion strains, locus YLR418C, strain cdc73, active compounds read low 0.957 | S. cerevisiae deletion strains, locus YML032C, strain rad52, active compounds read low 1.02 | S. cerevisiae deletion strains, locus YML124C, strain tub3, active compounds read low 1.02 | S. cerevisiae deletion strains, locus YMR078C, strain ctf18, active compounds read low 1.02 | S. cerevisiae deletion strains, locus YMR125W, strain sto1, active compounds read low 1 | S. cerevisiae deletion strains, locus YMR129W, active compounds read low 0.927 | S. cerevisiae deletion strains, locus YMR223W, strain ubp8, active compounds read low 1 | S. cerevisiae deletion strains, locus YMR307W, strain GAS1, active compounds read low 0.768 | S. cerevisiae deletion strains, locus YNL067W, strain RPL9B, active compounds read low 0.953 | S. cerevisiae deletion strains, locus YNL071W, strain lat1, active compounds read low 0.919 | S. cerevisiae deletion strains, locus YNL128W, strain TEP1, active compounds read low 0.935 | S. cerevisiae deletion strains, locus YNL233W, strain BNI4, active compounds read low 0.894 | S. cerevisiae deletion strains, locus YNL248C, strain rpa49, active compounds read low 0.889 | S. cerevisiae deletion strains, locus YNL250W, strain rad50, active compounds read low 0.986 | S. cerevisiae deletion strains, locus YNL271C, strain bni1, active compounds read low 0.998 | S. cerevisiae deletion strains, locus YNL298W, strain CLA4, active compounds read low 1.01 | S. cerevisiae deletion strains, locus YNL307C, strain MCK1, active compounds read low 1.02 | S. cerevisiae deletion strains, locus YNL322C, strain KRE1 (second series), active compounds read low 0.967 | S. cerevisiae deletion strains, locus YNL322C, strain KRE1, active compounds read low 0.952 | S. cerevisiae deletion strains, locus YNR049C, strain mso1, active compounds read low 0.947 | S. cerevisiae deletion strains, locus YNR052C, strain pop2, active compounds read low 0.991 | S. cerevisiae deletion strains, locus YOL006C, strain TOP1, active compounds read low 0.624 | S. cerevisiae deletion strains, locus YOL012C, strain htz1 0.669 | S. cerevisiae deletion strains, locus YOL147C, strain pex11, active compounds read low 1.01 | S. cerevisiae deletion strains, locus YOR061W, strain CKA2, active compounds read low 0.934 | S. cerevisiae deletion strains, locus YOR069W, strain VPS5, active compounds read low 0.966 | S. cerevisiae deletion strains, locus YOR136W, strain idh2, active compounds read low 1.01 | S. cerevisiae deletion strains, locus YOR144C, strain elg1, active compounds read low 1.02 | S. cerevisiae deletion strains, locus YOR184W, strain ser1, active compounds read low 0.993 | S. cerevisiae deletion strains, locus YOR316C, strain cot1, active compounds read low 1.05 | S. cerevisiae deletion strains, locus YPL241C, strain CIN2, active compounds read low 0.989 | S. cerevisiae deletion strains, locus YPR119W, strain clb2, active compounds read low 1.03 | S. cerevisiae deletion strains, locus YPR141C, strain kar3, active compounds read low 0.997 | S. cerevisiae deletion strains, locus YPR163C, strain tif3, active compounds read low 1.01 | S. cerevisiae deletion strains, locus YPR167C, strain met16, active compounds read low 1 | S. cerevisiae deletion strains, strain wtn01, active compounds read low 0.996 | S. cerevisiae strains, strain wild type, active compounds read low 0.929
